Each structure is given as a SMILES string. A number with no mark means an inactive call. The rule behind the calls is not given here.

The target of the assay is Pantothenate synthetase (Mycobacterium tuberculosis (strain ATCC 25618 / H37Rv)) (UniProt P9WIL5). As to the kind of experiment: Recombinant Mtb pantothenate synthetase (PanC) inhibitors, coupled enzyme, confirmatory (AID 375).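 Note: 0% = full reaction with vehicle and 100% = no enzyme background.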 To be noted: coupled enzyme assay; at 10 µM, hits give high values.
Pantothenate synthetase (Mycobacterium tuberculosis (strain ATCC 25618 / H37Rv)), sequence (P9WIL5 whole entry, looked up): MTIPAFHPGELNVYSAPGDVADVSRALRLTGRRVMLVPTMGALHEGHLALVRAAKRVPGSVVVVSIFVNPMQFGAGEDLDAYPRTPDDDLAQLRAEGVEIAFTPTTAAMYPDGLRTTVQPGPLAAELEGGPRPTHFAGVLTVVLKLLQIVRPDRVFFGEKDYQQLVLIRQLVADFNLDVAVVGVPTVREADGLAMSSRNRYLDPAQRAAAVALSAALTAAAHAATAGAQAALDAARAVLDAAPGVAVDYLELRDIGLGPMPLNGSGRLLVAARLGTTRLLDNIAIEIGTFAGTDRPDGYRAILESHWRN
The term inhibition denotes the drop in the measured response relative to a control, in per cent. As for `COC(=O)C(C)Oc1ccc2c3c(c(=O)oc2c1)CCCCC3` (stereo not given), the inhibition is 2%.

`CCOC(=O)c1cc2c(=O)n3ccccc3nc2n(CCCOC)c1=NC(C)=O`: the inhibition was 1%.

Regarding `CC(=O)c1cc2c(cc1NC(=O)CN1CCN(C(=O)c3ccco3)CC1)OCO2`, the inhibition is 4%.

For `CC(=O)NC(C)C(=O)OCc1ccc(Cl)cc1Cl` (stereo not given), the inhibition is 0%.

As to `CC(C)Oc1ccc2c(=O)c(-c3ccccc3)coc2c1`, the inhibition is 4%.

As for `CCCCCc1c(C)nc(Nc2nc(C)c3cc(OC)ccc3n2)[nH]c1=O`, the inhibition is 0%.

In the case of `Cc1nc(N2CCOCC2)[nH]c(=O)c1CCC(C)C`, the inhibition was 8%.

On to `CN(C)/C=C1\N=C(c2ccc(Cl)cc2Cl)OC1=O`, for which the inhibition is 0%.

Consider `O=C(CN1C(=O)COc2ccccc21)NCCCN1CCc2ccccc2C1`, for which the inhibition was 0%.

With `COc1ccccc1CNS(=O)(=O)c1cccc(S(=O)(=O)N2CCOCC2)c1`, the inhibition was 0%.

Consider `O=C(CCCCCn1c(SCc2ccncc2)nc2ccccc2c1=O)NCc1ccco1`, for which the inhibition was 0%.

Take `O=C(Cn1cnc2c(oc3ccccc32)c1=O)N1CCN(c2ccccc2)CC1`: the inhibition was 1%.

For `CCOc1ccc(NC(=O)CSc2nccn2C)cc1`, the inhibition is 6%.

Take `CCOc1ccccc1Nc1ncnc2ccccc12`: the inhibition was 6%.

Consider `CC1CCN(C(=O)CCNS(=O)(=O)c2ccccc2)CC1`, for which the inhibition is 3%.

As for `CN(C1CCCCC1)S(=O)(=O)c1ccc(S(=O)(=O)N2CCCC2)cc1`, the inhibition was 0%.

In the case of `COC(=O)c1cc(Br)c(=O)n(CCC2=CCCCC2)c1`, the inhibition was 0%.

In the case of `CCOC(=O)c1ccccc1NC(=O)COC(=O)C1=COCCO1`, the inhibition was 0%.

Regarding `COc1ccc(S(=O)(=O)NCc2ccc3c(c2)OCO3)cc1C(=O)O`, the inhibition was 5%.

For the compound `Oc1cccc2ccc(Nc3ccccn3)nc12`, the inhibition was 8%.

In the case of `CCn1nnnc1SCC(=O)N1CCOCC1`, the inhibition was 11%.

For the compound `Cc1cc(N2CCN(c3ccccn3)CC2)n2nc(C)nc2n1`, the inhibition is 1%.

For `CCN(C(=O)c1cn(C)c(=O)c2cc(OC)c(OC)cc12)c1ccccc1C`, the inhibition is 6%.

Consider `CC1CCN(Cc2ccc(-c3nn[nH]n3)cc2)CC1`, for which the inhibition was 0%.

As for `CCN(CC)C(=O)C1=C(C)Nc2nnnn2C1c1cccnc1` (stereo not given), the inhibition is 0%.

Regarding `CCCc1cn(S(=O)(=O)c2ccc(OC)cc2OC)nc1N`, the inhibition is 0%.

As for `CCOC(=O)c1oc2ccccc2c1CSc1nnnn1-c1ccc(C)cc1`, the inhibition was 1%.

`COc1ccc(NC(=O)CS(=O)CC(=O)Nc2cc(Cl)ccc2OC)cc1` (stereo not given): the inhibition is 3%.

For `COC(=O)COc1nc(C)c(Br)c(OC)n1`, the inhibition is 0%.

Take `COc1ccc(C2CC(=O)C(C=NCCN3CCOCC3)=C(O)C2)cc1` (stereo not given): the inhibition was 0%.

For `COC(=O)C1=CN(C)C=C(C(=O)OC)C1c1ccc(O)c(OC)c1`, the inhibition is 0%.

For the compound `O=C(COc1ccccc1)Nc1ccc(-c2nnc(-c3ccco3)o2)cc1`, the inhibition was 2%.

With `Nc1nc(CSCc2ccccc2)nc(N2CCOCC2)n1`, the inhibition is 1%.

As for `CCCN(S(=O)(=O)c1ccc(OCC)cc1)S(=O)(=O)c1cccs1`, the inhibition was 0%.

In the case of `CCC(C)N=C1SCC(C)(/C=N/O)S1` (stereo not given), the inhibition was 0%.

Take `CCOC(=O)CC(C#N)c1cn(C)c2ccccc12` (stereo not given): the inhibition was 4%.

Take `CN1CCN(CC(=O)N2c3ccccc3C(=O)Nc3cccnc32)CC1`: the inhibition was 4%.

For the compound `CCOC(=O)C1CCCN(C(=O)c2cc3c(=O)n4cccc(C)c4nc3n2C)C1` (stereo not given), the inhibition was 0%.

`CC1Cc2cc(/C(O)=C3/C(=O)C(=O)N(CCN4CCOCC4)C3c3cccc(O)c3)ccc2O1` (stereo not given): the inhibition is 6%.

On to `COc1ccc(CCNC(=O)c2cc(-c3cc(C)c(C)cc3O)n[nH]2)cc1OC`, for which the inhibition was 0%.

For the origin of these results see PubChem BioAssay.
